The structures appear in SMILES notation. A number with no mark means an inactive call. Active and inactive are the calls of the source. Calls follow the shape of the dose curve; as a rule, active = well fitted inhibition curve with a large enough effect; inconclusive = small, poorly fitted or top-dose-only effect; inactive = flat fitted curve, though single readings scatter.

These results are taken from PubChem BioAssay (NCATS).

The target of this experiment is Luciferin 4-monooxygenase (Photinus pyralis) (UniProt P08659). Description: Primary firefly luciferase (FLuc) qHTS assay for identification of artifact compounds. (AID 1845220). Also: nearly all actives have a fitted effect of over 60% in size.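 As to activity change, negative = inhibition: plate controls were DMSO vehicle for no effect and no enzyme for full effect.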 To be noted: purified firefly luciferase, luminescence, 5 min; series mostly up to 54.1 µM; activity change, negative = inhibition: at the top concentration. Put shortly: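 Enzymatic FLuc inhibition assay: compounds pre-exposed to luciferin/ATP (10 uM each) for 15 min, then purified P. pyralis enzyme at 10 nM added. Read-out: luminescence at 5 min.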
Take `C/C(=C/CCC(CO)C1CCC2(C)C3CCC4C(C)(C)C(OC5OC(CO)C(O)C(O)C5O)CC(O)C45CC35CCC12C)COC1OC(CO)C(O)C(O)C1O` (configuration not stated): the “outcome” value was “inactive [at 25.7 µM]”.

With `CC(/C=C/[C@]1(O)[C@@]2(C)CO[C@@]1(C)C[C@@H](O)C2)=C\C(=O)O[C@@H]1O[C@H](CO)[C@@H](O)[C@H](O)[C@H]1O`, the “activity change, negative = inhibition” value was 0.432% [at 25.7 µM].

On to `C/C=C(\C)C(=O)O[C@@H]1CC2[C@@H](CC=C3C[C@@H](O[C@H]4C[C@H](OC)[C@H](O[C@H]5C[C@H](OC)[C@H](O[C@H]6C[C@H](OC)[C@H](O[C@H]7C[C@@H](OC)[C@H](O[C@@H]8O[C@H](CO)[C@@H](O)[C@H](O)[C@H]8O)[C@@H](C)O7)[C@@H](C)O6)[C@@H](C)O5)[C@@H](C)O4)CC[C@@]32C)[C@@]2(O)CC[C@H](C(C)=O)[C@@]12C` (some centres not stated), for which the activity change, negative = inhibition is 2.2% [at 11.6 µM].

`COC(=O)C1=CO[C@@H](O[C@@H]2O[C@H](CO)[C@@H](O)[C@H](O)[C@H]2O)[C@@H]2[C@@H](C(=O)OC)[C@@H](O)C(O)[C@H]12` (some centres not stated): the “activity change, negative = inhibition” value was 2.98% [at 25.7 µM].

In the case of `CC(C)c1ccc(CC(=O)N2CCC[C@@H](c3cccc(OC(C)(C)C(=O)O)c3)C2)cc1`, the call was inactive.

Regarding `CC(=O)O[C@@H]1[C@@H](OC(=O)/C=C/c2ccccc2)[C@H](C)O[C@@H](O[C@H]2[C@@H]3C=CO[C@@H](O[C@@H]4O[C@H](CO)[C@@H](O)[C@H](O)[C@H]4O)[C@@H]3[C@@]3(CO)O[C@@H]23)[C@@H]1OC(C)=O`, the “outcome” value is “inactive [at 25.7 µM]”.

Consider `COc1ccccc1CC(C(=O)O)N(C)C(=O)c1ccccc1` (configuration not stated), for which the “activity change, negative = inhibition” value is -14.4%.
